{"source": "PubChem BioAssay (EPA / NIEHS)", "note": "The source holds several records for some structures; these can differ, active in one and inactive in another. Active and inactive are the calls of the source. How the source made its calls: active means hit-call score of the fitted dose curve at least 0.9, where 1 is the maximum; inactive means score below 0.9.", "data": [{"assay": "BSK_SAg_PBMCCytotoxicity: PBMC Cytotoxicity Assessment in the BioMAP Diversity Plus: SAg Assay (AID 2283093);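 further: PBMC viability measured as Alamar Blue reduction fluorescence at 546/580 nm; fitted both ways against DMSO so a hit may be loss or gain of signal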;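 on AC50: PBMC superantigen activated with SEB plus TSST-1 one hour after compound addition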", "conditions": "primary human HUVEC with PBMC", "procedure,_shortened": "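Alamar Blue reduction (6 h, 546/580 nm) reports PBMC cytotoxicity after 90 h superantigen activation (SEB, TSST-1; 20 ng/mL final each) with 1 h compound pre-treatment. Gain or loss of signal fitted versus DMSO.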", "values": [{"smiles": "CNC(=O)Oc1cccc(N=CN(C)C)c1", "outcome": "inactive"}, {"smiles": "CCc1ccc(C(=O)NN(C(=O)c2cc(C)cc(C)c2)C(C)(C)C)cc1", "outcome": "inactive"}, {"smiles": "CC(C)(C)C(O)C(Oc1ccc(Cl)cc1)n1cncn1", "note": "(configuration not stated)", "AC50": "3.38 µM (active)", "outcome": "inactive"}, {"smiles": "CCC(C)(NC(=O)c1cc(Cl)c(C)c(Cl)c1)C(=O)CCl", "note": "(configuration not stated)", "AC50": "20 µM (active)"}, {"smiles": "COC(=O)c1ccccc1S(=O)(=O)NC(=O)Nc1nc(C)nc(OC)n1", "AC50": "15.5 µM (active)"}, {"smiles": "COC(=O)c1ccccc1CS(=O)(=O)NC(=O)Nc1nc(OC)cc(OC)n1", "outcome": "inactive"}, {"smiles": "O=C(O)COc1ccc(Cl)cc1Cl", "outcome": "inactive"}, {"smiles": "CCC(C)(C)C(=O)OC1=C(c2ccc(Cl)cc2Cl)C(=O)OC12CCCCC2", "AC50": "26.5 µM (active)"}, {"smiles": "CCN(CC)C(=O)SCc1ccc(Cl)cc1", "outcome": "inactive"}, {"smiles": "COc1cc(OC)nc(NC(=O)NS(=O)(=O)c2cc(NC=O)ccc2C(=O)N(C)C)n1", "outcome": "inactive"}, {"smiles": "O=C(O)C(F)(F)C(F)(F)C(F)(F)C(F)(F)C(F)(F)C(F)(F)C(F)(F)F", "outcome": "inactive"}, {"smiles": "O=C(NC(=O)c1c(F)cccc1F)Nc1ccc(OC(F)(F)C(F)OC(F)(F)F)c(Cl)c1", "note": "(configuration not stated)", "AC50": "8.44 µM (active)"}, {"smiles": "N#CN", "outcome": "inactive"}, {"smiles": "Clc1ccccc1-c1nnc(-c2ccccc2Cl)nn1", "outcome": "inactive"}, {"smiles": "CCOc1nc(NC)nc(NC(=O)NS(=O)(=O)c2ccccc2C(=O)OC)n1", "outcome": "inactive"}, {"smiles": "COP(=S)(OC)Oc1ccc(SC)c(C)c1", "outcome": "inactive"}, {"smiles": "[2H]C1([2H])[n+]2ccccc2-c2cccc[n+]2C1([2H])[2H]", "outcome": "inactive"}, {"smiles": "C#CCN1C(=O)COc2cc(F)c(N3C(=O)C4=C(CCCC4)C3=O)cc21", "outcome": "inactive"}, {"smiles": "CC(C)OC(=O)Nc1cccc(Cl)c1", "outcome": "inactive"}, {"smiles": "Oc1cc(Cl)ccc1Oc1ccc(Cl)cc1Cl", "AC50": "13.8 µM (active) [middle of 4 runs]"}, {"smiles": "Cc1[nH]c(=O)n(C(C)(C)C)c(=O)c1Cl", "AC50": "9.4 µM (active)"}, {"smiles": "CCS(=O)(=O)c1cccnc1S(=O)(=O)NC(=O)Nc1nc(OC)cc(OC)n1", "outcome": "inactive"}, {"smiles": "ClC1C(Cl)C(Cl)C(Cl)C(Cl)C1Cl", "note": "(configuration not stated)", "outcome": "inactive"}, {"smiles": "Cc1cc(C)nc(NC(=O)NS(=O)(=O)c2ccccc2C(=O)OC2COC2)n1", "outcome": "inactive"}, {"smiles": "CCC(C)Nc1c([N+](=O)[O-])cc(C(C)(C)C)cc1[N+](=O)[O-]", "note": "(configuration not stated)", "AC50": "31.9 µM (active)"}, {"smiles": "O=S(=O)(O)C(F)(F)C(F)(F)C(F)(F)C(F)(F)C(F)(F)C(F)(F)C(F)(F)C(F)(F)F", "outcome": "inactive"}]}]}
